Results from PubChem BioAssay (NCATS).
Results filed as inconclusive are left out. A call without a number means that no potency is given here. Calls of active or inactive are those of the source. The call rests on the fitted dose curve; in most records, active means well fitted curve in the direction sought with a large enough effect; inconclusive means small, poorly fitted or top-dose-only effect, or another doubt; inactive means no such curve, though single readings can be large; an effect the other way counts as inactive or inconclusive.

Assays:
[1] = qHTS of pediatric cancer cell lines to identify multiple opportunities for drug repurposing: Primary screen for control Hh wild type fibroblast cells (AID 1347106);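 further: series mostly up to about 46 µM; a drop in luminescence marks cytotoxicity and a rise apparent proliferation; nearly all actives have a fitted effect of over 55% in size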
Outline: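 Viability after 48 h compound treatment at 37C, 500-1,000 cells/well, read as ATP luminescence with CellTiter-Glo. Primary screens used 11-point (MIPE, 0.78 nM-46 µM) or 8-point (NPC, 0.59 nM-46 µM) final concentrations; follow-up screens used 11-point dilutions.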

[2] = qHTS of pediatric cancer cell lines to identify multiple opportunities for drug repurposing: Primary screen for Rh30 cells (AID 1347107); further: series mostly up to about 46 µM; nearly all actives have a fitted effect of over 75% in size
Outline: (§1)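 Cells (500-1,000/well) rested 5 h, then received compounds for 48 h; metabolically active cells were measured by CellTiter-Glo luminescence. Final concentrations spanned up to 46 µM (MIPE, 11-point) or 0.59 nM-46 µM (NPC, 8-point) in primary screens, 11-point in follow-ups.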

[3] = qHTS of pediatric cancer cell lines to identify multiple opportunities for drug repurposing: Primary screen for Rh41 cells (AID 1347108);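 further: series mostly up to about 46 µM; luminescence drop marks cytotoxic hits; nearly all actives have a fitted effect of over 70% in size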
Outline: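 Cells plated at 500-1,000/well in growth medium, compounds added after 5 h. MIPE tested at 11 points (from 0.78 nM), NPC at 8 points (from 0.59 nM). CellTiter-Glo luminescence after 48 h; concentration-response curves from primary screen.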

[4] = qHTS of pediatric cancer cell lines to identify multiple opportunities for drug repurposing: Confirmatory screen for SK-N-MC cells (AID 1347111); conditions: SK-N-MC cell viability;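 further: potency means the concentration at half of the fitted maximal effect; cells exposed to compound for 48 h before the readout; nearly all actives have a fitted effect of over 70% in size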
Text: Drug repurposing or repositioning has been offered as a strategy for drug development in oncology programs. This approach has special potential for childhood cancers and other rare or orphan diseases, where the expected return on new drug development has been a disincentive to pharmaceuticals.
In this project we exploit the poly-pharmacology of drugs to discover new indications via phenotypic screening of a panel of 19 well-characterized cell lines derived from solid tumors seen in children and adolescents. The goal is to identify approved drugs with previously unrecognized anticancer properties that has the potential to reveal new mechanisms and biological processes involved in carcinogenesis or drug resistance. We employed a titration-based paradigm (quantitative high-throughput screening or qHTS), where all compounds were tested at multiple concentrations for their effect on cell viability. Concentration-response curves (CRCs) were derived directly from the primary screen, and both potency and efficacy values were used to identify compounds with robust bioactivity profiles. We screened the NIH Chemical Genomics Center (NCGC) Pharmaceutical Collection (NPC) and Mechanism Interrogation Plate (MIPE) small molecule collections of approved and investigational compounds against these cell lines; and measured metabolically active cells after 48 hours of compound treatment as a proxy for cell viability.
Assay Submitter: Nathalia J. Martinez, National Center for Advancing Translational Sciences, National Institutes of Health, Rockville, MD, USA; email: natalia.martinez@nih.gov
[1] Shen, M et al. Quantitative high-throughput phenotypic screening of pediatric cancer cell lines identifies multiple opportunities for drug repurposing. Oncotarget 2017 Dec 19;9(4):4758-4772. PMID 29435139. […]
Cells were assayed in growth media at a density of 500-1,000 cells/well. […] After a 15 min incubation at room temperature, samples were analyzed for luminescence intensity using a ViewLux High-throughput CCD imager equipped with clear filters.

[5] = qHTS of pediatric cancer cell lines to identify multiple opportunities for drug repurposing: Confirmatory screen for LAN-5 cells (AID 1347113); further: nearly all actives have a fitted effect of over 65% in size
Outline: as §1

| Compound | outcome [1] | outcome [2] | outcome [3] | Potency [4] | Potency [5] |
| --- | --- | --- | --- | --- | --- |
| NCC1CCC(C(=O)Oc2ccc(CCC(=O)O)cc2)CC1 (stereo not drawn) | inactive | inactive | inactive | – | – |
| CC(N)CCCC(C)(C)O (stereo not drawn) | inactive | inactive | inactive | – | – |
| O=C(CN1CCNCC1)NC1CCCCC1 | inactive | inactive | inactive | – | – |
| NC(=O)CC[C@@H](N)C(=O)O | inactive | inactive | inactive | – | – |
| O[C@@H]1CO[C@H]2[C@@H]1OC[C@@H]2O | inactive | inactive | inactive | – | – |
| O=C(O)/C=C/c1ccc(Cn2ccnc2)cc1 | inactive | inactive | inactive | – | – |
| NC(N)=NS(=O)(=O)c1ccc(N)cc1 | inactive | inactive | inactive | – | – |
| O=C(Cn1ccnc1[N+](=O)[O-])NCc1ccccc1 | – | – | – | 2.93 µM (active) | inactive |
| CC(=O)[C@@]1(O)CC[C@H]2[C@@H]3C[C@H](C)C4=CC(=O)C=C[C@]4(C)[C@@]3(F)[C@@H](O)C[C@@]21C | – | – | – | 23.3 µM (active) | inactive |
| Cc1ccc(S(=O)(=O)NC(=O)NC2CCCCC2)cc1 | – | inactive | inactive | – | – |
| O=C(/C=C/c1ccccc1)OCc1ccccc1 | – | inactive | inactive | – | – |
| Cc1c(N(C)C)c(=O)n(-c2ccccc2)n1C | – | inactive | inactive | – | – |
| CC(C)(C)C(=O)OCOC(=O)[C@@H]1N2C(=O)[C@@H](NC(=O)[C@H](N)c3ccccc3)[C@H]2SC1(C)C | – | inactive | inactive | – | – |
